Test results reported in ChEMBL document CHEMBL4888484, “Replenishing the malaria drug discovery pipeline: Screening and hit evaluation of the MMV Hit Generation Library 1 (HGL1) against asexual blood stage Plasmodium falciparum ,using a nano luciferase reporter read-out” (2022).
Hit rate of the full screen: of about 150,000 compounds, about 540 (0.36%) showed an effect of 50% or more. Only a selection was taken, and strong results are over-represented in it overall.

system: Plasmodium falciparum; experiment: Primary screen in NF54 nanoGlo assay, in single point, at 2uM, 72h; a lower Z score goes with more inhibition; format: functional, Erythrocyte; conditions: timepoint 72 hour

| SMILES | % Inhibition [%] | Z score |
| --- | --- | --- |
| NC(=NCc1csc2ccccc12)N1CCN(c2nccs2)CC1 | 5 | -0.56 |
| Cn1ccnc1CN1C[C@@H](F)C[C@H]1CNc1ncnc2c1CCCCC2 | -4 | 0.8 |
| CCOc1cccc(-c2ccc3nc(-c4cccc(OC)c4)c(CCC(=O)NC4CC4)n3c2)c1 | 4 | -0.75 |
| Cc1cc(-c2c(C)sc(C)c2S(=O)(=O)N2CCOCC2)on1 | -8 | 1.45 |
| CC(C)(C)OC(=O)N1CCC[C@@H]1CNC1CC1 | -7 | 0.86 |
| CCOc1ccc(NC(=O)C2CCN(c3c(C(=O)N(CC)CC)cnc4snc(C)c34)CC2)cc1 | 5 | -0.93 |
| CS(=O)(=O)N1C[C@H]2CC[C@@H](C1)N(C(=O)c1ccc3[nH]nnc3c1)C2 | -7 | 1.17 |
| CCC(=O)Nc1ccc(Oc2c(C)c(C(=O)O)nn2-c2ccccc2CC)c(S(=O)(=O)NCC(C)C)c1 | 97 | -9.77 |
| CN(CC[C@H]1CCCCO1)Cc1ccc2cc(O)ccc2c1 | -1 | 0.18 |
| O=C(Cc1ccccc1Cl)N1CC[C@H](Oc2ccc3ccccc3n2)C1 | -5 | 0.96 |
| O=C(CN1C(=O)CCC1=O)N1CCN(S(=O)(=O)c2ccc(Br)cc2)CC1 | -14 | 1.24 |
| O=C(c1ccc(O)cc1)N1CCN(Cc2ccccn2)[C@@H]2CS(=O)(=O)C[C@@H]21 | 3 | -0.42 |
| N#CC(c1nc2ccccc2s1)c1nc2ccccc2s1 | 60 | 0.46 |
| Cc1nc(N2CCCC2)nc(C)c1NC(=O)c1cccc(F)c1 | -5 | 0.84 |
| C[C@@H](c1nc(C(C)(C)C)no1)N1CCN(C(c2ccccc2)c2ccccc2)CC1 | -18 | 1.54 |
| CN(CC(=O)NCCCc1ccco1)c1nnc(N2CCCC2=O)s1 | -11 | 2.07 |
| c1ccc(-c2noc(C3CCN(c4ccc5nncn5n4)CC3)n2)nc1 | -18 | 2.08 |
| CNc1cc(C)nc(N2C[C@H](C)[C@@](O)(C3CC3)C2)n1 | 7 | -1.4 |
| Cc1c([C@@H](NCc2ncccc2O)C(C)C)oc2ccccc12 | 97 | -8.67 |
| Cc1nonc1CN1CC[C@@]2(CCCN(C3CCCCC3)C2=O)C1 | -1 | 0.17 |
| Cc1ccc(CN2CCN([C@H]3CCN(Cc4ccccc4)C3)CC2)nn1 | 6 | -0.85 |

| SMILES | % Inhibition [%] | Z score |
| --- | --- | --- |
| CC1CCN(c2nccnc2Oc2ccc(C(=O)NCc3ccco3)cc2)CC1 | -1 | 0.13 |
| CCn1nc(-c2ccc(OC)cc2F)cc1C(=O)NCCN1CCCCC1 | -17 | 2.1 |
| O=C(Nc1onc2c1CCC2)c1ccc2ccccc2c1 | 76 | -8.19 |
| O=c1[nH]c(=O)n(S(=O)(=O)c2ccccc2)cc1F | 90 | -12.13 |
| Clc1ccc(COc2ccc(Cl)cc2CNCCCn2ccnc2)c(Cl)c1 | 94 | -11.1 |
| N[C@H]1CCOc2ccc(Br)cc2C1=O | -8 | 1.05 |
| CC1=CN(c2ccc(Br)cc2)C(=O)N(c2ccccc2)N=C1C | -45 | 5.24 |
| CC(C)c1ccc(CCCNS(N)(=O)=O)cc1 | 7 | -0.97 |
| CNC(=O)[C@@H]1C[C@H](NCc2ccccc2F)CN1CC(c1ccccc1)c1ccccc1 | 9 | -1.28 |
| CCOc1cccc(CN2CCC(C)(c3noc(C4CCOCC4)n3)CC2)c1 | -13 | 1.51 |
| O=C(NCCOc1ccccc1)c1ccc(C(=O)NCCOc2ccccc2)s1 | 56 | -0.3 |
| Clc1ccc(C[n+]2ccc(-c3nc4ccccc4o3)cc2)c(Cl)c1 | 79 | -11.4 |
| C#CCNC(=O)c1ccc(N[C@@H](C)COC)nc1 | -9 | 1.46 |
| CCCCN(C(=O)Nc1nc2ccccc2s1)C1CC1 | -5 | 0.64 |
| COc1cccc(N2C(=O)C[C@]3(CC3(c3ccccc3)c3ccccc3)C2=O)c1 | 35 | -0.08 |
| CC[n+]1ccc(-c2ncc(-c3ccc(C(C)(C)C)cc3)o2)cc1 | 66 | -12.84 |
| CC1CC(C(=O)Nc2[nH]c(=O)ncc2F)CC(C)(C)C1 (centres undefined) | 92 | -13.24 |
| CCn1ccc(C(=O)N2CCc3cc4ccc3[C@@H]2c2cccc(c2)OCCCNC(=O)c2cc(ccc2O)O4)cc1=O | 7 | -1.26 |
| CCc1ccccc1C(=O)OCc1nccn1C | -3 | 0.26 |
| CCCc1nc2ncnn2c(O)c1NC(=O)Nc1ccccc1Br | 2 | -0.44 |
| CN(CC(=O)Nc1cccc(F)c1)C(=O)C[C@@H]1C=CCC1 | 12 | -1.67 |

| SMILES | % Inhibition [%] | Z score |
| --- | --- | --- |
| COc1cc(Cl)c(C)cc1NC(=O)c1cnn[nH]1 | -17 | 3.31 |
| Cc1cc(F)ccc1C(=O)NCc1nnc(C)n1C1CC1 | -2 | 0.34 |
| COc1ccccc1Cn1cnc2c1c(=O)n(C1CCCCC1)c(=O)n2-c1ccccc1Cl | 69 | -6.45 |
| CC(=O)N[C@@H]1CN(Cc2nccn2Cc2ccccc2)C[C@H]1c1nccn1C | 30 | -1.12 |
| CCN(C(=O)c1cc(N)ccc1Cl)C(C)C | 6 | -0.81 |
| CC(=O)Nc1ccc2nc(N3CCC(C(=O)NC4CC4)CC3)cc(C)c2c1 | 8 | -1.23 |
| CCc1ccccc1Nc1c2c(nc3ccccc13)CCCC2 | 9 | -1.19 |
| O=C(Nc1nncs1)c1cccc(C(=O)Nc2nncs2)n1 | 77 | -14.68 |
| c1ccc(-c2nc(CN3CCc4ccccc4C3)cs2)cc1 | -1 | 0.12 |
| C[C@]1(C(=O)Nc2cn[nH]c2)CCCN(C(=O)c2ccccc2)C1 | -8 | 1.66 |
| COc1ccc([C@@H]2C=C(c3ccc(Cl)cc3)N=C3NC(N4C(=O)c5ccccc5C4=O)=NN32)cc1 | -6 | 0.61 |
| COc1ccc(-c2cc3n(n2)C[C@@](C)(C(=O)NCc2ccccc2OC)N(c2cccc(OC)c2)C3=O)cc1 | 51 | -8.04 |
| CCC(C)NCC(O)Cn1c(-c2ccccc2)c(-c2ccccc2)c2cc(C)ccc21 (centres undefined) | 93 | -10.06 |
| CCc1cc(NC(=O)Cc2ccc(OC)cc2)nn1-c1ccc(OC)cc1 | -2 | 0.3 |
| COc1cccc(NC(=O)Nc2ccc3c(c2)CN(CCc2ccc(OC)c(OC)c2)C(=O)[C@H](C)O3)c1 | 0 | -0.08 |
| O=C(NCC1CC1)c1ccc2[nH]c3c(c2c1)CCCCC3 | -12 | 1.65 |
| C[C@H](N)c1ccc(Nc2ncc3cc(-c4ccncc4)ccc3n2)cc1 | 85 | -9.36 |
| COCCN1CCC[C@@]2(CCN(Cc3cnn(-c4ccc(Cl)cc4)c3)C2)C1 | -9 | 1.21 |
| CCOC1CC(N(C)S(=O)(=O)c2cnc(C)s2)C12CCC2 (centres undefined) | -5 | 0.63 |
| COc1ccc(OC)c([C@@H]2CCCN2c2nnc(-c3ccccn3)s2)c1 | -13 | 2.07 |
| COc1cc(CNCCCN2CCOCC2)ccc1OCc1ccc(Cl)cc1 | 50 | -4.4 |

| SMILES | % Inhibition [%] | Z score |
| --- | --- | --- |
| CCOC(=O)N1CCCC[C@H](NC2CCN(c3ccc(F)c(F)c3)CC2)C1 | 4 | -0.83 |
| OC1=Nc2c(ncn2-c2cccnc2)[C@@H](c2ccc(F)c(F)c2)C1 | 0 | -0.05 |
| Cc1cc(NC(=O)c2cccc(-n3ccnn3)c2)nc(=O)[nH]1 | -14 | 2.12 |
| COc1cc2c(cc1OC)CN(C(=O)c1ccc(N3CCOCC3)nc1)CC2 | 2 | -0.32 |
| CC(C)C(=O)NCC(=O)N1CC[C@@]2(CCCN(CCCc3ccccc3)C2)C1 | -7 | 1.41 |
| COCCN1C[C@@H](c2nc(C3CCOCC3)n[nH]2)CCC1=O | -5 | 0.81 |
| O=c1nc2n(nc1-c1ccccc1)C1(CCCCC1)Nc1ccccc1-2 | -10 | 1.25 |
| O[C@@H](CNc1ncnc2sccc12)c1ccc(Cl)c(F)c1 | 28 | -3.21 |
| NC(=O)[C@@H]1CCCN1C(=O)c1ccnc(OC2CCCCC2)c1 | 53 | 0.89 |
| Cc1csc(CNC(=O)NCc2nnc3n2CCOCC3)c1 | -2 | 0.17 |
| Nc1nc(N2CCN(Cc3ccc(F)cc3)CC2)cc([C@H]2C[C@@H](N)C2)n1 | 16 | -2.35 |
| O=C(Nc1[nH]c(=O)ncc1F)c1cc(F)c(F)cc1Br | 91 | -7.85 |
| CC1=C(C(=O)Nc2ccccc2)[C@H](c2ccc(Cl)cc2)c2c(n(C)c(=O)n(C)c2=O)N1 | -3 | 0.36 |
| Cc1nc(-n2cnnc2)ccc1-c1cc(O)cc(CC[C@H]2CCCCN2)c1 | -7 | 0.8 |
| CN(CC(F)(F)F)C(=O)CNc1ncccn1 | 3 | -0.38 |
| CCCCNC(=O)c1ccc(CN2C(=O)CCn3nccc32)cc1 | 18 | -2.08 |
| Cc1cc(S(=O)(=O)N(CCN(C)C)C2CCN(C)CC2)c(C)o1 | -16 | 1.43 |
| Cc1c([C@H](C)NCc2cncnc2)oc2ccccc12 | -15 | 1.68 |
| CCOc1cc(Cl)ccc1C(=O)NC1CCN(C[C@H]2CCOC2)CC1 | 38 | -0.42 |
